# High-throughput results (PubChem)
# This excerpt belongs to a sample that is enriched for hits.
# SARS PLpro yeast – qHTS of Yeast-based Assay for SARS-CoV PLP | 0.19% of 330,000 active | Potency, µM (top dose mostly 32.9 µM), for inactives: at the top dose activity, positive = growth rescue, hits mostly activators | S. cerevisiae expressing SARS-CoV PLpro, growth rescue; calls by dose curve; further: potency means the concentration at half of the fitted maximal effect; 0% is about no effect; nearly all actives have a fitted effect of over 55% in size
# AmpC no deterg – qHTS Inhibitors of AmpC Beta-Lactamase (assay without detergent) | P00811 | AmpC nitrocefin hydrolysis, absorbance 480 nm, 0.0001% Triton | Potency, µM (titrated, usually from 57.1 µM), without a hit: top-dose activity change, negative = inhibition, actives largely listed as inhibitors | 0.52% of 330,000 active | AID 485341, 2010;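 further: potency means the concentration at half of the fitted maximal effect; plate controls were no compound for no effect and no enzyme for full effect; nearly all actives have a fitted effect of over 20% in size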
# Target sequence (P00811 whole entry, looked up): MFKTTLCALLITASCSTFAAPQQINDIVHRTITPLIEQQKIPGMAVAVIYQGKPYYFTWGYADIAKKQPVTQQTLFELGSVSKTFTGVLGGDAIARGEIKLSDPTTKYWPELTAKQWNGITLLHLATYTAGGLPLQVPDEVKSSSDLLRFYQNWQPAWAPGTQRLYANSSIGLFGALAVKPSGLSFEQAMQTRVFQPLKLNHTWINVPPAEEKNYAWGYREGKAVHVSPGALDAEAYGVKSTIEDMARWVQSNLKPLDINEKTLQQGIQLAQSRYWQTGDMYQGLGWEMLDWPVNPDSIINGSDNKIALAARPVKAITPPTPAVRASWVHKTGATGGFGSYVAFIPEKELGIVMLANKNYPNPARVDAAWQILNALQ
#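 20 mM phosphate pH 7.0 + 0.01% (detergent screen) or 0.0001% Triton X-100; 5.3 nM AmpC reagent; cpd preinc 15 min RT; nitrocefin (800 uM stock) to start; A480 q20 s × 4 min; Activity was normalised to no-enzyme and no-compound control wells.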
# AmpC detergent – qHTS Inhibitors of AmpC Beta-Lactamase (assay with detergent) | P00811 | AmpC hydrolysis of nitrocefin, absorbance 480 nm, 0.01% Triton | Potency, µM (top dose mostly 114 µM), for inactives: at the highest dose activity change, negative = inhibition, actives largely listed as inhibitors | 0.041% of 370,000 active | AID 485294, 2010;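 further: potency means the concentration at half of the fitted maximal effect; 0% = no-compound wells and -100% = no-enzyme wells; nearly all actives have a fitted effect of over 25% in size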
#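 20 mM phosphate pH 7.0 + 0.01% (detergent screen) or 0.0001% Triton X-100; 5.3 nM AmpC reagent; cpd preinc 15 min RT; nitrocefin (800 uM stock) to start; A480 q20 s × 4 min; Activity was normalised to no-enzyme and no-compound control wells.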
# AMA1 RON2 block – qHTS for Inhibitors of AMA1-RON; Towards Development of Antimalarial Drug Lead: Primary Screen | Plasmodium falciparum AMA1 (3D7) - RON2 peptide interaction | AlphaScreen AMA1-biotinylated RON2 peptide binding | Potency, µM (doses to about 58.2 µM), inactives show at the top dose activity change, negative = inhibition, actives largely listed as inhibitors | 0.2% of 360,000 active | AID 720542, 2013;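 further: potency means the concentration at half of the fitted maximal effect; 0% = vehicle wells and -100% = peptide control; nearly all actives have a fitted effect of over 45% in size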
#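 AMA1 (3D7) with his tag at 25 nM final met compounds first, then biotinylated RON2 peptide at 25 nM; detection used donor plus acceptor beads, 10 µg/mL apiece, read by AlphaScreen after 30 min at room temperature.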
# Cycloheximide cs – Cycloheximide Counterscreen for Small Molecule Inhibitors of Shiga Toxin | cell reporter, cycloheximide protein synthesis inhibition counterscreen | max response, % | 12% of 300,000 active; in the data active means max response mostly above about 13%, no sharp cut-off; inactive means mostly below about 14%; further: read at 38.3 µM for the half of the compounds with a filed dose; 0% is about no effect
# Shiga toxin inh – A qHTS for Small Molecule Inhibitors of Shiga Toxin | inhibition, % at 38.7 µM | Vero cells, Shiga toxin protein synthesis inhibition reporter | 9.2% of 290,000 active; in the data active means inhibition mostly above about 28%, no sharp cut-off; inactive means mostly below about 43%; further: 0% is about no effect
# An asterisk follows results filed as active; ? = inconclusive; . = no result given; [ ] = dose if it differs, or a comment. Unless noted, the call rests on the fitted dose curve; in most records, active means well fitted curve in the direction sought with a large enough effect; inconclusive means small, poorly fitted or top-dose-only effect, or another doubt; inactive means no such curve, though single readings can be large; an effect the other way counts as inactive or inconclusive.
SMILES,SARS PLpro yeast,AmpC no deterg,AmpC detergent,AMA1 RON2 block,Cycloheximide cs,Shiga toxin inh
O=C(Nc1ccc(F)c(F)c1)c1ccc2c(c1)OCO2,-10%,-17%,?,-2%,94*,100*
CC(=O)c1sc(Nc2cccc(C)c2)nc1C,-1%,-4%,8%,9%,46*,91*
COC(=O)CN1C(C(=O)c2ccccc2)=C(OC(=O)c2ccccc2)c2ccccc2S1(=O)=O,.,.,0%,.,.,.
COc1ccc2c(c1)Cc1sc(NC(C)=O)nc1-2,-6%,-33%,-2%,18%,40*,72*
CC(C(=O)Nc1ccc(Cl)cc1)N(C)Cc1cccs1 (stereo not given),-5%,-9%,?,2%,12,21
CC(=O)N1c2ccc(S(=O)(=O)NCC3CCC(C(=O)NCc4ccccc4)CC3)cc2CC1C (stereo not given),6%,53%,5%,16%,9,-3
COc1ccccc1CCNC(=O)C(=O)NCC1OCCN1S(=O)(=O)c1cccs1 (stereo not given),-5%,-15%,3%,9%,34*,25*
Oc1ccc(O)c(C=NNC(=S)NC2CC3CC2C2C=CCC32)c1 (stereo not given),.,.,.,81%,.,.
CCOc1ccc(C(=O)NC(=S)Nc2ccc(NC(=O)c3ccco3)cc2)cc1[N+](=O)[O-],-8%,-21%,?,5%,15*,5
O=C(Nc1ccc(F)cc1)N1CCN(c2ncccn2)CC1,0%,-17%,2%,5%,-2,22
Cc1nc2ccccc2n1CCOc1ccccc1,5%,-1%,-1%,11%,12*,21
CCc1ccc(CN(C)C(=O)c2cc(COc3ccc(-n4cncn4)cc3)on2)cc1,7%,132%,?,-3%,19*,45
CC(C)NC(=O)NC(=O)COC(=O)CCOc1ccccc1,-9%,-4%,-11%,-9%,-3,-16
Cc1cc(/C=C/C(=O)O)c(C)n1-c1ccc(Cl)cc1,-1%,-27%,7%,-1%,-2,-14
CC1=NN(c2ccc(Br)cc2)C(=O)/C1=C/c1ccc(-c2ccccc2C(=O)O)o1,5%,-10%,-3%,0%,-1,.
COc1cc(O)cc(O)c1C(=O)/C=C/c1ccccc1,-1%,-45%,-6%,-15%,8.9*,8
COc1ccc2[nH]cc(C(=O)CN3CCC(C)CC3)c2c1,1%,-27%,-13%,8%,35*,76*
CCN(CC)c1ccc(/C=N/NC(=O)c2ccc3nc[nH]c3c2)c(O)c1,3.2µM*,-47%,-1%,38%,-3,16
N=C(N)c1ccc(N=Nc2c(O)ccc3c2[nH]c2ccccc23)cc1,.,.,.,25µM*,.,.
Cc1cccc(C(=O)NCC(=O)N2CCCC2)c1,-2%,-4%,-10%,15%,12*,49*
CN(C)C1(CNC(=O)c2ccc(Cl)c(S(=O)(=O)NCc3ccco3)c2)CCCCC1,15%,1%,7%,-2%,23*,38
c1ccc(OCCn2c(COc3ccccc3)nc3ccccc32)cc1,.,.,-3%,.,.,.
CC(C)OCCCNC(=S)NNC(=O)c1ccc(Cl)c(Cl)c1,0%,-22%,6%,104%,29*,66*
Nc1[nH]c(N=NC(=O)c2ccc(Cl)cc2)c2ccccc12,-19%,-26%,-8%,24%,32*,95*
COc1ccc(-c2cc(C(=O)NCCc3ccc(Cl)cc3)[nH]n2)cc1,.,.,17%,.,.,.
CC(C)(C)c1ccc(C2=NC(=O)C(CC(=O)O)S2)cc1 (stereo not given),2%,-49%,1%,9%,13*,31
